Molecules are shown by their SMILES. The panel holds about 83,000 compounds, 20% with a hit somewhere; the sample as a whole holds those more often.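 Treatment: one concentration, 48 hours, 96-well format. Scoring: percent growth, with anything below 10 considered active.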 A number with no mark means an inactive call. The source made the active and inactive calls.

The subject of the assay is ACHN renal. Kind of assay: NCI-60 one-dose screen, 48 h (100 = growth as untreated, 0 = no growth, -100 = all killed). The note with it: 10 µM unless noted. The method, then: Growth inhibition of the ACHN human tumor cell line is measured as a screen for anti-cancer activity. Cells are grown in 96 well plates and exposed to the test compound for 48 hours. Compounds are tested at a single concentration, which is 10^-5 M for most compounds. The reported endpoint is percent growth (GI% or GIPRCNT), where numbers from 0 - 100% represent growth inhibition, and numbers from -100% - 0 represent cell death. For example, a value of 40 represents 60% growth inhibition. A value of 0 means no net growth occurred over the course of the experiment. A value of -40 indicates 40% of cells at the beginning of the experiment died by the end of the experiment. A value of -100 means all cells are dead at the end of the experiment.
NCI-60 Human Tumor Cell Lines Screen was performed using the standard one-dose NCI protocol, which is described in more detail at https://dtp.cancer.gov/discovery_development/nci-60/default.htm.
Compounds with GIPRCNT values below 10 were considered active. Activity score was based on GIPRCNT using the following formula: […]
Score is 0 for GIPRCNT values of 100 or above, 50 for GIPRCNT values of 0, and 100 for GIPRCNT values of -100.
On to `COc1ccc([C@@H]2[C@@H](O)C(=O)N2c2cc(OC)c(OC)c(OC)c2)cc1F`, for which the growth is 28.4%.

With `COc1c(N2CC3CCCNC3C2)c(F)cc2c(=O)c(C(=O)N/N=C/c3ccccc3)cn(C3CC3)c12` (stereo not given), the growth is 105%.

As to `N#Cc1cccc(/C(N)=N/C(N)=N/c2nc3ccccc3s2)c1`, the growth is 48.3%.

For `O=C(Nc1ccc2c(ccn2Cc2ccccn2)c1)c1cnccn1`, the growth was 100%.

As for `CC(=O)N1C(=S)NC(=O)C1CC(C)C` (stereo not given), the growth is 105%.

In the case of `Cc1ccc(-c2nn(-c3ccccc3)cc2/C=C/C(=O)c2ccc(NC(=O)CCCCCCC(=O)NO)cc2)cc1`, the growth was 87.9%.

Regarding `CCn1c(SCC(=O)Nc2cccc(C(=O)/C=C/c3ccc(C)cc3)c2)nc2ccccc2c1=O`, the growth is 92.2%.

As to `Cc1ccc(-n2cc(/C=N/NC(=O)c3nc(N)n[nH]3)c(-c3ccc(S(C)(=O)=O)cc3)n2)cc1`, the growth was 101%.

Turning to `COc1ccc(OC)c(-c2nc(SCC(=O)c3ccc(Br)cc3)nc(Nc3ccc(S(N)(=O)=O)cc3)c2C#N)c1`, the growth is 55.9%.

Turning to `CNCc1cccc2c1OCCCCCCC(C)(O)CC(C)(C)S(=O)(=O)c1ccc(cc1)-c1cnc(N)c(n1)C(=O)N2` (stereo not given), the growth is 10% (active).

For `COC[C@]12CCC(C)(C)C[C@H]1C1=CC[C@@H]3[C@@]4(C)CCCNC(C)(C)[C@@H]4CC[C@@]3(C)[C@]1(C)CC2`, the growth is -10.6% (active).

Take `CNC(=O)c1cc(-n2ccc3cc(NC(=O)Nc4ccc(N5CCOCC5)c(C(F)(F)F)c4)ccc32)ccn1`: the growth is 56.9%.

For `N#Cc1c(Nc2ccccc2)nn2c(-c3ccc([N+](=O)[O-])cc3)ccnc12`, the growth was 102%.

Take `CC1(C)CC[C@]2(C(=O)O)CC[C@]3(C)C(=CC[C@@H]4[C@@]5(C)CC/C(=N\OCCC#N)C(C)(C)[C@@H]5CC[C@]43C)[C@@H]2C1`: the growth was 100%.

With `C=CCN(C)S(=O)(=O)/N=C1\NC(=O)NC1=C(Cl)Cl`, the growth is -96.7% (active).

As for `O=C(CCn1c[n+](CC(=O)c2ccc(F)cc2)c2ccccc21)Nc1cccc2cccnc12`, the growth was 95.7%.

As to `Cn1ccnc1C(=O)/C=C/c1ccc(NC(=O)c2ccc(F)cc2)cc1`, the growth is 37.6%.

Regarding `CCO/C=N/C1=C(C#N)C(c2ccc(OC)cc2)c2sc3c(C)cccc3c2O1` (stereo not given), the growth is 37.6%.

`C=C(C)[C@@H]1CC[C@]2(COCCCNCCC#N)CC[C@]3(C)[C@H](CC[C@@H]4[C@@]5(C)CC[C@H](OCCCNCCC#N)C(C)(C)[C@@H]5CC[C@]43C)[C@@H]12`: the growth was 65.3%.

`NC(N)=Nc1ccc(Oc2cccc(Oc3ccc(Cl)c(C(F)(F)F)c3)c2)cn1`: the growth is -99.7% (active).

`CN1CCN(Cc2ccc(NC(=O)c3cncc(C#Cc4cnc5ccc(NCCCO)nn45)c3)cc2C(F)(F)F)CC1`: the growth was 3.14% (active).

Regarding `Clc1ccc(N/N=c2/oc3ccccc3cc2-c2cc3ccccc3[nH]2)cc1`, the growth was 49.7%.

Turning to `O=C(c1ccc(O)c(C(=O)N2Cc3ccc(OCCC[P+](c4ccccc4)(c4ccccc4)c4ccccc4)cc3C2)c1)N1Cc2cccc(F)c2C1`, the growth is 101%.

On to `C=CCn1c(SCC(=O)Nc2ccc(C(=O)/C=C/c3cccc([N+](=O)[O-])c3)cc2)nnc1-c1c[nH]c2ccccc12`, for which the growth was 91.1%.

Regarding `C[C@@H]1C[C@H]2C(=O)O[C@@H](C)C(NC(=O)[C@H](Cc3cc(F)cc(F)c3)NC(=O)Nc3ccc(Cl)cc3F)C(=O)N3CCC[C@H]3C(=O)N3CCCC[C@H]3C(=O)N[C@@H](CO)C(=O)N2C1` (stereo not given in full), the growth was 31.9%.

In the case of `CC(C)c1ccc(NCc2cn(-c3ccc(C(=O)O)cc3)nc2-c2cc(C(F)(F)F)cc(C(F)(F)F)c2)cc1`, the growth is 92.6%.

Turning to `Cn1cc(-c2nnc(N)nc2-c2c[nH]c3ccc(F)cc23)c2cc(F)ccc21`, the growth is 47.7%.

Take `C=CC(=O)N1CC=C(c2cc3c(N[C@H](C)c4ccccc4)ncnc3[nH]2)CC1`: the growth is 15.1%.

For `CNC(=O)c1cc(-c2ccc(NS(=O)(=O)c3ccc(C)cc3)cc2)nc2cccnc12`, the growth is 104%.

Take `Cc1ccc2c(c1)Oc1nc(N)c(C#N)c(N)c1C2Sc1ccc(F)cc1` (stereo not given): the growth is -100% (active).

In the case of `CCNC(=O)N1CCc2cc(OC)c(OCCc3ccc(OC)cc3)cc2C1c1ccc(OC)cc1C` (stereo not given), the growth was 26.9%.

`CS(=O)(=O)c1ncc(-c2ccccc2)cn1`: the growth is 97.3%.

Take `COc1cc(/C=C2\C(=O)Nc3cc(Cl)ccc32)ccc1OCc1ccc(F)cc1`: the growth was 93.6%.

For `O=C(CSc1nc2ccccc2c(=O)n1-c1ccccc1)Nc1cccc(C(=O)/C=C/c2ccccc2)c1`, the growth is 102%.

In the case of `NC(N)=Nc1ccc(Oc2cccc(Nc3ccc(Br)c(C(F)(F)F)c3)c2)cn1`, the growth is 1.96% (active).

Regarding `CCCn1cnc2c(c1=N)C(c1ccc(OC)cc1)c1sc3c(CC)cccc3c1O2` (stereo not given), the growth was 35.7%.

For the molecule `NC(N)=Nc1ccc(Oc2cccc(Nc3ccc(Cl)c(C(F)(F)F)c3)c2)cn1`, the growth was 3.16% (active).

As for `NS(=O)(=O)c1ccc(Nc2nc(SCc3ccccc3)nc3ccccc23)cc1`, the growth is 62%.

Turning to `C#CCNC1CCC(c2csc(C#C)n2)=C1C` (stereo not given), the growth is -88.2% (active).

As to `Cc1ccc(NC(=O)CNc2cc(C(N)=O)cc(F)c2C)c(Cl)c1`, the growth was 88.9%.

Source of the values: PubChem BioAssay (NCI).
